# Bioassay records (PubChem BioAssay)
# cytoskel mod: cytoskeleton assembly modification; HUVEC TNFa F-actin phalloidin imaging, high content; inhibition, % at 2 µM; 91,000 compounds, 0.18% hits; AID 836;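 active means inhibition above the batch mean plus 3 SD and confirmed as a hit by visual image inspection, cut at about 30% in these data, passing the limit was not always enough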
# S1P2 antag: blocks the human S1P2 receptor | 97,000 compounds, 0.21% hits | O95136 | cell-based S1P2 antagonist assay, inhibition at 5 uM | inhibition, % at 5 µM; in the data active means inhibition above about 45%;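 further: CRE beta-lactamase reporter cells expressing human S1P2 stimulated with S1P; 0% = agonist at EC80 alone and 100% = agonist plus reference antagonist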
# Target sequence (O95136 whole entry, looked up): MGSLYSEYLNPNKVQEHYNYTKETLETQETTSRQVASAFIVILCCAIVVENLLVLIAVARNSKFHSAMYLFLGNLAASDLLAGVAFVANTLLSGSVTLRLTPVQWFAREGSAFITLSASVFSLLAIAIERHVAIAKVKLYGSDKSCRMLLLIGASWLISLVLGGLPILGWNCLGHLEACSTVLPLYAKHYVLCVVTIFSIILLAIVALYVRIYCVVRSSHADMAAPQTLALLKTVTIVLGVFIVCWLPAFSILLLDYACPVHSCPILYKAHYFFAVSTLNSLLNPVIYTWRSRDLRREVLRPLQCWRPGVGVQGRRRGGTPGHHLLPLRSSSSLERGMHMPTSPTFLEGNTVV
# S1P2 agonist: activates the human S1P2 receptor; AID 729; O95136; 97,000 compounds, 0.46% hits; S1P2-expressing cell line, agonist reporter read-out; activation, % at 4.5 µM; in the data active means activation above about 16%;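 further: 0% = vehicle low control and 100% = maximal reference agonist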
# E-sel TNF inh: blocks E-selectin expression induced by TNF alpha; HUVEC TNFa-induced E-selectin immunofluorescence, high content; inhibition, % at 2 µM; 120,000 compounds, 0.71% hits;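 active means inhibition above the batch mean plus 3 SD, and confirmed as a hit on visual image review, cut at about 43% in these data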;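 further: 0% = TNF-stimulated DMSO wells and 100% = unstimulated control wells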
# HUVEC tox TNFa: toxic to HUVEC cells under TNF alpha stimulation | 93,000 compounds, 0.17% hits | cell count reduction, % at 2 µM | HUVEC TNFalpha-stimulated, Hoechst cell count, imaging;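 active means cell count reduction exceeding the screen mean by over 5 SD, scaled to untreated wells per plate, cut at about 78% in these data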;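 further: cells counted after 24 h of TNF alpha exposure following the 1 h pretreatment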
# VCAM1 TNFa inh: reduces TNF alpha induced VCAM1 expression in HUVEC. inhibition, % at 2 µM. HUVEC TNFa-induced VCAM-1 immunofluorescence, high-content imaging. 95,000 compounds, 0.48% hits;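 active means inhibition above the batch mean plus 3 SD, with images confirmed as a hit by eye, cut at about 37% in these data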;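 further: 0% = TNF-stimulated DMSO wells and 100% = unstimulated control wells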
# * marks the source's active call; other numbers are inactive results; . = no result shown. Hits are enriched below; roughly 1.6% of the tested compounds scored in any of these assays.
SMILES,cytoskel mod,S1P2 antag,S1P2 agonist,E-sel TNF inh,HUVEC tox TNFa,VCAM1 TNFa inh
NNC(=O)/C(=N/Nc1ccccc1)S(=O)(=O)c1ccc(Cl)cc1,.,.,.,-0.4,.,.
Nc1n[nH]c2cc(=O)n(-c3cccc(C(F)(F)F)c3)nc12,.,.,.,19.4,.,.
CCOC(=O)Nc1nc(-c2ccccc2)c(C(=O)c2ccccc2)s1,0.3,-16.1,0.6,-8.2,58.0,78.1*
Cc1ccccc1NC(=S)N(CCCN1CCOCC1)Cc1ccccn1,.,.,.,-9.0,.,.
CC(C)N1C(=O)CSC1c1ccc(Br)cc1 (stereo unspecified),.,.,.,10.7,.,.
O=C(O)C1=C(C(=O)Nc2cc(C(F)(F)F)ccc2Cl)CCCC1,.,.,.,-9.3,.,.
Cc1ccc2[nH]c3c(N4CCCCCC4)ncnc3c2c1,-15.2,91.7*,-9.5,.,-23.7,1.4
CCCn1cnc2c(sc3nc4c(cc32)CSC(C)(C)C4)c1=O,-12.9,10.9,-5.0,-4.7,85.9*,19.5
CCCn1c(NCc2cccc(OC)c2OC)nc2ccccc21,-0.7,13.8,-6.0,-3.7,-24.1,-4.5
COc1cc(C2C3=C(Nc4ncnn42)c2ccccc2CC3)cc(OC)c1OC (stereo unspecified),-10.5,6.4,-2.3,.,58.8,88.1*
CCN(C(=O)COC(=O)CNC(=O)c1ccc(C)s1)c1ccccc1,.,.,.,-16.6,.,.
Cc1cc([N+](=O)[O-])nn1CCCC(=O)Nc1sc2c(c1C(N)=O)CCC(C)C2 (stereo unspecified),.,.,.,84.2*,.,.
NC(=O)c1nc(C2CCCCC2)nc2c1[nH]c(=O)n2-c1ccc(F)cc1,-12.7,-18.1,-0.9,25.2,1.7,17.3
CCOC(=O)CNC(=S)N(Cc1ccccc1)Cc1cccnc1,.,.,.,10.4,.,.
CCOc1ccccc1NC(=O)CSc1nnc2ccc(-c3cccnc3)nn12,.,.,.,-76.7,.,.
Cc1ccc(-c2nc(NC(=O)c3nn(C)cc3[N+](=O)[O-])sc2C)cc1,-2.8,43.3,-7.7,87.0*,26.4,91.7*
Cc1ccc2nc3cc([N+](=O)[O-])cc([N+](=O)[O-])c3cc2c1,.,.,.,99.3*,.,.
O=C(Cn1cccc1C(=O)c1ccccc1)NCCCN1CCOCC1,9.8,-19.1,-2.7,.,0.0,0.3
CCc1ccc(NC(=O)C2(c3ccccc3)CC2(Cl)Cl)cc1 (stereo unspecified),-5.7,4.0,25.2*,23.6,-9.0,25.0
Cc1noc(C)c1S(=O)(=O)N1CCC(C(=O)N2CCN(Cc3ccc4c(c3)OCO4)CC2)CC1,.,.,.,73.5*,.,.
CC(=O)Nc1ccc(NC2(C)C(=O)c3ccccc3C2=O)cc1,-23.0,8.0,-4.7,.,87.6*,92.8*
O=c1c([N+](=O)[O-])cccn1Cc1cccc(Cl)c1,.,.,.,-18.2,.,.
O=C(Nc1cccn2ncnc12)c1ccccc1,-4.7,7.1,-5.5,-32.9,-7.4,-18.6
CC1(C)Cc2nc3sc4c(=O)n(Cc5ccccc5)cnc4c3cc2CS1,.,.,.,9.3,.,.
Fc1ccc2[nH]c3c(N4CCN(C5CCCCC5)CC4)ncnc3c2c1,.,.,.,15.2,.,.
SMILES,cytoskel mod,S1P2 antag,S1P2 agonist,E-sel TNF inh,HUVEC tox TNFa,VCAM1 TNFa inh
COc1ccc(N(Cc2ccccc2)S(=O)(=O)c2cccc(C(=O)NC3=NCCS3)c2)cc1,16.4,13.1,-5.0,-36.8,-20.2,6.8
CCOc1cc2[nH]c(=O)n(CCCN3CCCC3=O)c(=O)c2cc1OCC,7.6,-7.7,-7.2,45.8*,-10.7,15.3
Cc1ccc(S(=O)(=O)N(CC(=O)N/N=C/c2ccccc2C(=O)O)c2cc(Cl)cc(Cl)c2)cc1,.,.,.,3.2,.,.
COc1ccc(CNC(=O)c2ccc(NC(=O)CC3SC(N4CCCCC4)=NC3=O)cc2)cc1 (stereo unspecified),-31.3,13.8,-7.7,77.4*,-0.7,-1.7
O=C(CN1CCCCCCC1)Nc1cccc(Cl)c1Cl,.,.,.,-25.0,.,.
Cc1nc2ccccc2c(=O)n1/N=C/c1ccc(O)cc1,48.0,11.1,-3.2,65.7*,-6.9,4.1
N=C1c2ccccc2CN1NC(=O)CC12CC3CC(CC(C3)C1)C2,.,.,.,14.8,.,.
COc1ccc(CC(=O)OCc2cc3ccccc3[nH]c2=O)cc1,3.2,3.7,-11.1,-24.6,-26.8,4.1
C=CCn1c(SCc2c(C)noc2C)nc2ccccc2c1=O,12.6,-29.7,1.0,3.1,36.0,59.8*
O=C(Nc1ccc(Cl)cc1)c1cccs1,8.5,10.1,-0.7,-44.3,-4.7,-17.5
Cc1nc2ccccc2n1CC(O)COCC1CC=CCC1 (stereo unspecified),2.5,-0.7,-1.2,13.9,95.5*,-42.8
